# PubChem BioAssay (EPA / NIEHS)
# Results filed as inconclusive are left out. The source made the active and inactive calls. The calls were made as follows, unless noted: active = hit-call score of the fitted dose curve at least 0.9, where 1 is the maximum; inconclusive = response in the unintended direction; inactive = score below 0.9.
# Experiments:
# [1] = CPHEA_Stoker_NIS_Cytotoxicity: Cytotoxicity Assessment for CPHEA's Radioactive Iodide Uptake (RAIU) Assay for Sodium/Iodide Symporter (NIS) Inhibition, Stoker and Laws Labs (AID 2283897)
# Method in brief: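 ATP luminescence (Cell Titer Glo) measured viability, with loss of signal normalized to DMSO controls. Cells: hNIS-HEK293T-EPA, seeded 40 hours prior. Dosing: 0.001–100uM, 2 hours, room temperature, uptake buffer pH 7.4.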
# [2] = tested on: Sodium/Iodide Symporter (NIS), SLC5A5 (gene 6528); assay: CPHEA_Stoker_NIS_Inhibition_RAIU: CPHEA's Radioactive Iodide Uptake (RAIU) Assay for Sodium/Iodide Symporter (NIS) Inhibition, Stoker and Laws Labs (AID 2283841)
# Method in brief: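 Iodide uptake through human NIS is measured in an engineered HEK293T line. Cells take up 125I (329pM final) for 2 hours at room temperature alongside chemicals at 0.001–100uM. Retained radioactivity is counted, and the signal is expressed against DMSO controls.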
# PGR (gene 5241) [3] = biological target: PGR (gene 5241) (UniProt P06401); assay: TOX21_PR_BLA_Followup_Antagonist_ratio: Tox21 HEK293 Progesterone Receptor (PR) Antagonism Beta-lactamase Follow-Up Assay, Ratio (AID 2283934)
# Method in brief: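 HEK293T PR-UAS-bla, 2% CS-FBS; 6 hr plating, then cpd + R5020 (1 nM final), 16 hr 37C/5% CO2. B/G FRET substrate 2 h RT. Ratio ch2/ch1 vs DMSO; CellTiter-Glo viability multiplexed, autofluorescence checked.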
# [4] = TOX21_PR_BLA_Followup_Antagonist_viability: Viability Assessment in the Tox21 HEK293 Progesterone Receptor (PR) Antagonism Beta-lactamase Follow-Up Assay (AID 2283936);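 also: hits lower the luminescence signal meaning cytotoxicity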
# Method in brief: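 PR-UAS-bla HEK293T cells (3,000/well, 2% charcoal-stripped FBS) given compound plus R5020 agonist, 16 h at 37C. CellTiter-Glo added after bla read, 30 min at room temperature; luminescence loss indicates cytotoxicity.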
# PGR (gene 5241) [5] = biological target: PGR (gene 5241) (UniProt P06401); assay: TOX21_PR_LUC_Followup_Antagonist: Tox21 HEK293 Progesterone Receptor (PR) Antagonism Luciferase Follow-Up Assay (AID 2283938);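 also: curve fitted upward as signal gain over DMSO baseline despite antagonist label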
# Method in brief: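 HEK293-PR-A-luc cells were precultured 5 days in medium with 10% charcoal-stripped FBS, seeded 3,000/well, then exposed to compounds in DMSO for 16 h at 37C. Luciferase was read by ONE-Glo luminescence after 30 min at room temperature.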
# [6] = CEETOX_H295R_11DCORT_noMTC: CeeTox H295R High-throughput Steroidogenesis Assay for 11-Deoxycortisol (11DCORT), maximum tolerated concentration (MTC) filtered results only (AID 2283911; active = hit-call score of the fitted dose curve at least 0.9, where 1 is the maximum; inactive = score below 0.9); conditions: actives raise or lower the signal
# Method in brief: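 HPLC-MS/MS read-out of 11-deoxycortisol after MTBE extraction of H295R medium. Cells: forskolin 10 uM pre-stimulation 48 h, chemical 48 h, 0.1% DMSO final. Bidirectional fit vs DMSO baseline; no MTC filtering.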
# [7] = CEETOX_H295R_OHPREG_noMTC: CeeTox H295R High-throughput Steroidogenesis Assay for OH-Pregnenolone (OHPREG), maximum tolerated concentration (MTC) filtered results only (AID 2283912; active = hit-call score of the fitted dose curve at least 0.9, where 1 is the maximum; inactive = score below 0.9); conditions: actives raise or lower the signal
# Method in brief: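 Steroidogenesis in H295R cells (OECD 456, modified): after 48 h forskolin priming and 48 h chemical treatment, secreted 17alpha-hydroxypregnenolone is measured by HPLC-MS/MS. Activity is fitted in both directions against DMSO; concentrations are not filtered by MTT-based MTC.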
# [8] = CEETOX_H295R_OHPROG_noMTC: CeeTox H295R High-throughput Steroidogenesis Assay for OH-Progesterone (OHPROG), maximum tolerated concentration (MTC) filtered results only (AID 2283914; active = hit-call score of the fitted dose curve at least 0.9, where 1 is the maximum; inactive = score below 0.9); conditions: actives raise or lower the signal
# Method in brief: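 Forskolin 10 uM, 48 h prestim → test cmpd in DMSO (0.1% final), 48 h → medium MTBE extraction → LC-MS/MS quant of 17alpha-OH-progesterone. Bidirectional fit vs DMSO; no MTT-based MTC filtering.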
# [9] = CEETOX_H295R_CORTISOL_noMTC: CeeTox H295R High-throughput Steroidogenesis Assay for Cortisol, maximum tolerated concentration (MTC) filtered results only (AID 2283916; active = hit-call score of the fitted dose curve at least 0.9, where 1 is the maximum; inactive = score below 0.9); conditions: actives raise or lower the signal
# Method in brief: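 Cortisol secretion measured by LC-MS/MS after 48 h chemical treatment (final 0.1% DMSO) of forskolin-primed (10 uM, 48 h) H295R cells; gain or loss fitted relative to DMSO, without maximum-tolerated-concentration filtering.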
# [10] = CEETOX_H295R_CORTIC_noMTC: CeeTox H295R High-throughput Steroidogenesis Assay for Corticosterone (CORTIC), maximum tolerated concentration (MTC) filtered results only (AID 2283917; active = hit-call score of the fitted dose curve at least 0.9, where 1 is the maximum; inactive = score below 0.9); conditions: actives raise or lower the signal
# Method in brief: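 Following OECD 456 with minor changes, H295R cultures received 10 uM forskolin for 48 h, then test chemical at 0.1% DMSO for 48 h. Media steroids were extracted and measured by LC-MS/MS.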
# [11] = CEETOX_H295R_DOC_noMTC: CeeTox H295R High-throughput Steroidogenesis Assay for DOC, maximum tolerated concentration (MTC) filtered results only (AID 2283918; active = hit-call score of the fitted dose curve at least 0.9, where 1 is the maximum; inactive = score below 0.9); conditions: actives raise or lower the signal
# Method in brief: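 11-Deoxycorticosterone secreted by human adrenal H295R cells quantified by HPLC-MS/MS after 48 h chemical exposure (0.1% DMSO), following 48 h 10 uM forskolin prestimulation. Concentrations not filtered by MTT-derived MTC; bidirectional fitting.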
# [12] = biological target: human Thyroid hormone Receptor beta (TRb), THRB (gene 7068) (UniProt P10828); assay: ATG_hTRb_XSP2: Attagene TRANS-FACTORIAL Multi-Species (XSP2) HepG2 Assay for human Thyroid hormone Receptor beta (TRb) (AID 2283840);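 also: actives raise reporter mRNA so potency reflects agonist-like gain of signal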
# Method in brief: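 HepG2 cells were transiently transfected with GAL4-UAS multiplexed reporter units expressing chimeric NR-Gal4 proteins, dosed 24 h; reporter mRNA was quantified by RT-PCR, fluorescent labeling, HpaI digestion and capillary electrophoresis, fitted for gain of signal versus DMSO.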
# human Thyroid hormone Receptor beta (TRb), THRB (gene 7068), sequence (P10828 whole entry, looked up, the tested form may be a part): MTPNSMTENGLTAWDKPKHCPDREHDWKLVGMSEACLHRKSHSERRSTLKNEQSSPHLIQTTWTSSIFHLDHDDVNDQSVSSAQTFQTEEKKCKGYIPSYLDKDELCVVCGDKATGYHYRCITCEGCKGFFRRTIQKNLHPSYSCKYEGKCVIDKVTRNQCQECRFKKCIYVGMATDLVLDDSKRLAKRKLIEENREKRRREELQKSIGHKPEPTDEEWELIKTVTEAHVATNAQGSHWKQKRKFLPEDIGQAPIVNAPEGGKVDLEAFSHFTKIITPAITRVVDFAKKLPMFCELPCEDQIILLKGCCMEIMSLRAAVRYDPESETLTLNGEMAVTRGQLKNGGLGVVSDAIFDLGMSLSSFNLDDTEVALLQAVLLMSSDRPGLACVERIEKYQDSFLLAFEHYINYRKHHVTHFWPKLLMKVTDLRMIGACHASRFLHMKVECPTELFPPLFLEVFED
# PGR (gene 5241), sequence (P06401 whole entry, looked up): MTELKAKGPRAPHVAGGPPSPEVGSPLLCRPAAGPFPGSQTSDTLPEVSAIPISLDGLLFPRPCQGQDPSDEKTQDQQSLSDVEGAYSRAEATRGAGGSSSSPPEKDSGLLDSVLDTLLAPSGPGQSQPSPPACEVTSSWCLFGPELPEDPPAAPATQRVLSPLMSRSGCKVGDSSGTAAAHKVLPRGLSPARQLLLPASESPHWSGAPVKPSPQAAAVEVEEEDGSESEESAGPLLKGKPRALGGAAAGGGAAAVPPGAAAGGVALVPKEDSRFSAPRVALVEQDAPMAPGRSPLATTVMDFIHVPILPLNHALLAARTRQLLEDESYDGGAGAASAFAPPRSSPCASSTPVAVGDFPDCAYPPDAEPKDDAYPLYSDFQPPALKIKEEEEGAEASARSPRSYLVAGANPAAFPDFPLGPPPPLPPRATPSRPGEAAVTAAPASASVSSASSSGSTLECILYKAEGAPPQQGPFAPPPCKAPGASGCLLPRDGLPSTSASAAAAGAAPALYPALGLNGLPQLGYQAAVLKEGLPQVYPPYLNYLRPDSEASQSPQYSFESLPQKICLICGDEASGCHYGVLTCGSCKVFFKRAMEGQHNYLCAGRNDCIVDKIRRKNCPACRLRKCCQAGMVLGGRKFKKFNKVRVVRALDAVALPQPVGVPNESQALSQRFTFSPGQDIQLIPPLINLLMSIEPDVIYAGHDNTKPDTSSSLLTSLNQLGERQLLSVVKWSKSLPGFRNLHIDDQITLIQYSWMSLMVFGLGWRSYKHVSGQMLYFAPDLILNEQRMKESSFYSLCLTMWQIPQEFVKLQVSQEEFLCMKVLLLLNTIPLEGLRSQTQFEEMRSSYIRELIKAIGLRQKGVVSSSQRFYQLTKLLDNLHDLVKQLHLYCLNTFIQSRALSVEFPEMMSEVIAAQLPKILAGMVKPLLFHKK
smiles,measurement,setting,value
CCOP(=S)(OCC)SCSC(C)(C)C,outcome,[1],inactive
ClC1=C(Cl)[C@]2(Cl)[C@@H]3[C@@H]4C[C@@H]([C@H]5O[C@@H]45)[C@@H]3[C@@]1(Cl)C2(Cl)Cl,outcome,[2],inactive
same,outcome,[1],inactive
same,AC50,PGR (gene 5241) [3],20.3 µM (active)
same,outcome,[4],inactive
same,AC50,PGR (gene 5241) [5],18.2 µM (active)
CCCCCCOC(=O)c1ccccc1C(=O)OCCCCCC,outcome,[6],inactive
same,outcome,[7],inactive
same,outcome,[8],inactive
same,outcome,[9],inactive
same,outcome,[10],inactive
same,outcome,[11],inactive
c1cc2ccc3cccc4ccc(c1)c2c34,outcome,[12],inactive
